Screening data (PubChem BioAssay)
Rows were chosen to be rich in hits. Some 5.7% of all compounds tested hit in one or more screens of this group.
FAS TE block: FAS thioesterase domain inhibitors, primary screen, biochemical, fluorescence intensity, uHTS; recombinant FAS-TE, OMFH fluorogenic substrate, fluorescence endpoint; inhibition, % at 15 µM; 0.67% of 360,000 active; AID 602261, 2012;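 active means compounds whose normalised, plate-corrected inhibition of enzyme fluorescence in the single-dose primary screen is 50% or more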
MPTP block: mitochondrial permeability transition pore inhibitors, primary screen, biochemical, isolated mouse mitochondria, absorbance. Ca2+ swelling absorbance, 30 min. inhibition, % at 10 µM. 1.4% of 360,000 active;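 active means inhibition of 50% or more, scaled per plate between neutral and stimulator controls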
rCAG RNA binder: binders of r(CAG) RNA repeats, primary screen, biochemical, fluorescence; r(CAG) RNA repeat, TO-PRO-1 dye displacement fluorescence; inhibition, % at 3 µM; 1.3% of 370,000 active; AID 651821, 2012;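 active means inhibition above the plate cutoff, the mean of all test compounds on that plate plus 3 SD, cut at about 35% in these data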;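 further: higher means more dye released from RNA so lower well fluorescence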
Myeloid diff MLP: induction of myeloid progenitor differentiation, primary screen, cell-based, flow cytometry, MLPCN library; ER-HoxA9 myeloid progenitors, lysozyme-GFP differentiation; calls only at 10 µM; 1% of 360,000 active; AID 624256, 2012;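 active means normalized GFP-positive differentiation at or above the plate's own cutoff, the solvent-only control mean plus 3 SD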;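 further: cells exposed to compound for four days before flow analysis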
GRIN3A LBD mod: binders of NR3A ligand-binding domain, primary screen, biophysical, differential scanning fluorimetry, uHTS; Tm shift relative to glycine control, % at 25 µM; Glutamate receptor ionotropic, NMDA 3A (GRIN3A) ligand-binding domain; 2.5% of 340,000 active; AID 1259313, 2017; NR3A LBD differential scanning fluorimetry, Tm shift; 0% = protein alone, 100% = glycine-bound protein;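 active means melting temperature shift of at least 10% of the positive control shift, at one fixed dose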
Each line names hits and unclear results; the compound was inactive in the other large screens.

COc1ccc(N(CC(=O)Nc2ccccc2OC)S(=O)(=O)c2ccc(NC(C)=O)cc2)cc1	Myeloid diff MLP active
O=C(Nc1ccccc1C(F)(F)F)OC1CC2CC1[C@H]1CCCCN1C2 (stereo not given in full)	none (no result: FAS TE block, MPTP block, Myeloid diff MLP, GRIN3A LBD mod)
CC(c1c[nH]c2ccccc12)c1cn(C)c2ccccc12 (stereo not given)	none (no result: FAS TE block, MPTP block, Myeloid diff MLP, GRIN3A LBD mod)
O=C(CCCCCCCC(=O)c1ccccc1)c1ccccc1	GRIN3A LBD mod 24.1
CN(C)c1ccc(/C=C(\C#N)C(=O)Nc2nc3c(s2)CCN(Cc2ccccc2)C3)cc1	Myeloid diff MLP active
O=S(=O)(c1cccc(-c2csc(-c3cccnc3)n2)c1)N1CCOCC1	none
Cc1ccc(C(=O)CC(=O)c2ccccc2)cc1	GRIN3A LBD mod 34.1
CC(=O)c1cccc(NC(=O)Cc2ccc3c(c2)CCCC3)c1	none
Cc1ccc(C(=O)Nc2nc(C)c(C(=O)Nc3ccc4c(c3)CCC4)s2)cc1	Myeloid diff MLP inconclusive, GRIN3A LBD mod 19
CCOc1ccc(CN2CCNC(=O)C2CC(=O)NC2CCOCC2)cc1 (stereo not given)	none
Cc1cc(C)c2c(-n3cccc3)c(C(=O)NNS(=O)(=O)c3ccc(Cl)cc3)sc2n1	rCAG RNA binder 35
CC(=O)Nc1ccc(C(=O)c2ccccc2)cc1	GRIN3A LBD mod 13
COc1ccc(-c2csc3ncnc(N4CCN(S(=O)(=O)c5ccc(Cl)s5)CC4)c23)cc1	GRIN3A LBD mod 11.5
O=C(/C=C/c1c[nH]c2ccccc12)c1cccc2ccccc12	GRIN3A LBD mod 27.6
COC(=O)C(Cc1ccc(O)cc1)NS(=O)(=O)Cc1ccccc1 (stereo not given)	none (no result: FAS TE block, MPTP block, Myeloid diff MLP, GRIN3A LBD mod)
O=C(N1CCOCC1)N1CC[C@H]2[C@H](CCCN2Cc2ccccc2)C1	none (no result: FAS TE block, MPTP block, Myeloid diff MLP, GRIN3A LBD mod)
C[C@@H]1CN([C@@H](C)CO)C(=O)Cc2cc(NC(=O)Nc3ccc(C(F)(F)F)cc3)ccc2O[C@@H]1CN(C)S(=O)(=O)c1ccc(Cl)cc1	GRIN3A LBD mod 14.0
CCCCOCCCNC(=O)C[C@@H]1C[C@]2(C(=O)OCC)CCC3=C2N(CCC3)C1=O	none (no result: FAS TE block, MPTP block, Myeloid diff MLP, GRIN3A LBD mod)
Cc1cccc(NC(=O)c2ccc(S(=O)(=O)N3CCC(C)CC3)cc2)n1	none
COc1ccccc1NC(=O)CC1COc2ccccc2O1 (stereo not given)	none
NNC(=O)c1cc(-c2ccc(O)cc2)nc2ccc(Br)cc12	Myeloid diff MLP inconclusive, GRIN3A LBD mod 11
CCCCOc1ccc2c(c1)C(=O)c1cc(O)ccc1-2	GRIN3A LBD mod 34
O=c1cc(-c2ccc3c(c2)OCCO3)oc2ccc(Cl)cc12	GRIN3A LBD mod 12.0
O=C(Nc1ccccc1)C1CCN(C(=O)c2ccccc2)CC1	none
Nc1ccc(S(=O)(=O)Nc2nccc(/C=C/c3cccc([N+](=O)[O-])c3)n2)cc1	none (no result: GRIN3A LBD mod)
O=C(Nc1ccc2c(c1)OCCO2)C(c1ccncc1)n1c(=O)c(-c2cc3ccccc3[nH]2)nc2ccccc21 (stereo not given)	Myeloid diff MLP active (no result: FAS TE block, GRIN3A LBD mod)
O[C@H](COc1cccc(F)c1)CN1CCC(C(O)(c2ccccc2)c2ccccc2)CC1	none (no result: FAS TE block, MPTP block, Myeloid diff MLP, GRIN3A LBD mod)
CCc1ccccc1CNC(=O)C1CCC(CNS(=O)(=O)c2cccc3cccnc23)CC1 (stereo not given)	none (no result: FAS TE block, MPTP block, Myeloid diff MLP, GRIN3A LBD mod)
O=C(NCCc1c[nH]c2ccccc12)c1cc(Cl)c2c(c1)OCO2	GRIN3A LBD mod 30 (no result: Myeloid diff MLP)
CCOc1ccc(Oc2ccc(NC(=O)CSc3nncn3C)cc2)cc1	none
CCOc1ccc(-n2c(SCC(=O)c3ccc4ccccc4c3)nnc2-c2cccc(Cl)c2)cc1	none (no result: FAS TE block, MPTP block, Myeloid diff MLP, GRIN3A LBD mod)
O=C(Nc1cccc(-c2cn3c(n2)SCC3)c1)c1ccc2ccccc2n1	none
Cc1cccnc1N=O	none (no result: FAS TE block, MPTP block, Myeloid diff MLP, GRIN3A LBD mod)
COc1cccc([C@@H]2CC=C(C(=O)O)CN2S(=O)(=O)c2ccc(C)cc2)c1	none
O=C(/C=C/c1ccc(F)cc1)N1CC[C@@]2(O)CCCC[C@H]2C1	Myeloid diff MLP active
O=c1c2ccccc2nc2ccc(NCc3ccco3)nn12	none
CC(=NN1CCN(c2ccccn2)CC1)c1ccccc1O	none (no result: FAS TE block, MPTP block, Myeloid diff MLP, GRIN3A LBD mod)
Cc1ccc(C)c(S(=O)(=O)N2CCN(C(=O)Cc3ccccc3)CC2)c1	none
O=C(Nc1nc2ccc(F)cc2s1)c1cccs1	GRIN3A LBD mod 16
O=C(CSc1nnc(-c2ccc(O)cc2)o1)Nc1cccc(O)c1	GRIN3A LBD mod 18
N#CC1=C(c2ccccc2)/C(=C/c2ccccc2)OC1=O	Myeloid diff MLP inconclusive, GRIN3A LBD mod 27
COc1ccc(NC(=O)CN(C)C(=O)CNC(=O)c2sc3ccccc3c2Cl)cc1	none
COC(=O)c1cccc(NC(=S)NCCC2=CCCCC2)c1	none
Cc1cnc(C(=O)OCC(=O)C23CC4CC(CC(C4)C2)C3)cn1	Myeloid diff MLP active
COc1ccc(NC(=O)c2sc(NC(=O)COc3ccccc3)nc2C)cc1	GRIN3A LBD mod 14.4
COc1ccc(Cc2n[nH]c(=S)n2-c2cc(C)ccc2C)cc1OC	none (no result: GRIN3A LBD mod)
CC(=O)c1c(C)n([O-])c2cc(F)c(F)cc2[n+]1=O	Myeloid diff MLP active
Cc1cc2nc(CCN(Cc3cccnc3)C(=S)Nc3ccc(F)cc3)[nH]c2cc1C	GRIN3A LBD mod 27
CC(=O)Nc1ccc(Nc2cc(C)nc3c(-c4ccccc4)cnn23)cc1	GRIN3A LBD mod 33
NS(=O)(=O)c1ccc(OCCCN2CCC(C(O)(c3ccccc3)c3ccccc3)CC2)cc1	none (no result: FAS TE block, MPTP block, Myeloid diff MLP, GRIN3A LBD mod)
CC1CC(C)CN(CC(=O)c2c[nH]c3ccccc23)C1 (stereo not given)	Myeloid diff MLP active
CCOC(=O)/C(=N\Nc1ccc(OC)cc1)c1csc(Nc2ccccc2)n1	none
O=C1/C(=C/c2cccc([N+](=O)[O-])c2)CCc2ccccc21	GRIN3A LBD mod 11
O=C(O)CCCCCCCCCCCc1ccccc1	rCAG RNA binder 35.8
COc1ccc(S[C@]2(C(=O)N3CCCC3)CC(=O)N(C(=O)c3ccccc3)[C@@H]2c2ccc(OC)cc2)cc1	none (no result: FAS TE block, MPTP block, Myeloid diff MLP, GRIN3A LBD mod)
C/C(=N/Nc1nc(-c2ccccc2F)nc2ccccc12)c1ccccc1O	Myeloid diff MLP active
CC1CC(C)CN(C(=O)C2CCN(c3cncnc3)CC2)C1 (stereo not given)	none (no result: FAS TE block, MPTP block, Myeloid diff MLP, GRIN3A LBD mod)
COc1cccc(/C=C2\CCc3ccccc3C2=O)c1	GRIN3A LBD mod 22
COc1cc(-c2cc(C(=O)Nc3ccc(S(=O)(=O)Nc4ncccn4)cc3)c3ccccc3n2)cc(OC)c1OC	none
O=C1c2ccccc2-n2c1nc1ccccc1c2=O	Myeloid diff MLP active
COc1ccc(C(=O)N[C@H](C(=O)OCCCOC(=O)[C@@H](NC(=O)c2ccc(OC)cc2)C(C)C)C(C)C)cc1	none
CCC(C)N(C(=O)Cn1nc(Cc2ccncc2)c2ccccc2c1=O)C(C)CC (stereo not given)	none (no result: FAS TE block, MPTP block, Myeloid diff MLP, GRIN3A LBD mod)
Cc1ccc(OCC(=O)Nc2ccc(S(=O)(=O)Nc3onc(C)c3C)cc2)cc1	none
CC(NC(=O)C1CCN(Cc2ccc(Oc3ccccc3)cc2)CC1)c1cccc2ccccc12 (stereo not given)	none (no result: GRIN3A LBD mod)
COC(=O)c1cc2c(cc1NC(=O)CSCCc1ccccn1)OCO2	Myeloid diff MLP active
NNC(=O)c1cccc(COc2ccccc2Br)c1	Myeloid diff MLP active
Cc1cccc(C(=O)Oc2ccc(/C=N/NC(=O)c3cc(O)cc(O)c3)cc2)c1	GRIN3A LBD mod 14
O=C(CSc1nc2ccccc2o1)Nc1nc(-c2ccccc2)cs1	GRIN3A LBD mod 12
